Results published in PubChem BioAssay (NCATS).
Inconclusive results are not listed. Where a call stands in place of a potency, no number is given. The source made the active and inactive calls. Calls come from the whole dose curve; as a rule, active = well fitted inhibition curve with a large enough effect; inconclusive = small, poorly fitted or top-dose-only effect; inactive = flat fitted curve, though single readings scatter.

Each compound was assayed on ICS (assay: qHTS profiling for inhibitors of Plasmodium falciparum proliferation (AID 504749; note: nearly all actives have a fitted effect of over 60% in size)). Conditions: P. falciparum in erythrocytes, SYBR Green DNA, 72 h; series mostly up to 28.7 µM.
Method in brief: (§1)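 SYBR Green fluorescence (ex 485 nm, em 535 nm) reports parasite DNA after 72 h compound exposure of infected red cells at 0.3% parasitemia, 2.5% hematocrit; signal normalized to 0.29 uM artemisinin and vehicle wells.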
Potency is the fitted concentration of half-maximal effect.

Q: With `CCN(CC)C(C)C(=O)c1ccccc1` (stereo not drawn) as the compound, how does the Potency read?
A: inactive

Q: Which Potency does the source give for `NCc1cccnc1` here?
A: inactive

Q: Which Potency does the source give for `NC(=O)CN1CCCC1=O` here?
A: inactive

Q: `CCN(Cc1ccc(Cl)nc1)/C(=C/[N+](=O)[O-])NC` was tested. Which Potency did it give?
A: inactive

Q: `CNC(=O)NC(O)C(Cl)(Cl)Cl` (stereo not drawn) was tested. Which Potency did it give?
A: inactive

Q: `NC(=O)OCCCc1ccccc1` was tested. Which Potency did it give?
A: inactive

Q: How did the Potency turn out when `C[C@H]1C(=O)O[C@@H]2CCN3CC=C(COC(=O)[C@](C)(O)[C@]1(C)O)[C@H]23` was run?
A: inactive

Q: For `O=C(CCCN1CCC(n2c(=O)[nH]c3ccccc32)CC1)c1ccc(F)cc1`, which Potency is on record?
A: 316 nM (active)

Q: How did the Potency turn out when `CCC1(CC)C(=O)NC(=O)NC1=O` was run?
A: inactive

Q: How did the Potency turn out when `COc1ccc(C(=O)N2CCCC2=O)cc1` was run?
A: inactive

Q: `CCCCCCCCC(=O)NCc1ccc(O)c(OC)c1` was tested. Which Potency did it give?
A: inactive

Q: `O=c1n(Cl)c(=O)n(Cl)c(=O)n1Cl` was tested. Which Potency did it give?
A: inactive

Q: `CC(C)[N+](C)(CCC(C(N)=O)(c1ccccc1)c1ccccc1)C(C)C` was tested. Which Potency did it give?
A: inactive

The compounds below were run on JCK in the same assay as above. Conditions: P. falciparum in erythrocytes, SYBR Green DNA, 72 h; series mostly up to 28.7 µM.
Method in brief: as §1

Q: For `CCN(CC)C(C)C(=O)c1ccccc1` (stereo not drawn), which Potency is on record?
A: inactive

Q: `NCc1cccnc1` was tested. Which Potency did it give?
A: inactive

Q: Which Potency does the source give for `NC(=O)CN1CCCC1=O` here?
A: inactive

Q: `CCN(Cc1ccc(Cl)nc1)/C(=C/[N+](=O)[O-])NC` was tested. Which Potency did it give?
A: inactive

Q: For `CNC(=O)NC(O)C(Cl)(Cl)Cl` (stereo not drawn), which Potency is on record?
A: inactive

Q: How did the Potency turn out when `NC(=O)OCCCc1ccccc1` was run?
A: inactive

Q: With `C[C@H]1C(=O)O[C@@H]2CCN3CC=C(COC(=O)[C@](C)(O)[C@]1(C)O)[C@H]23` as the compound, how does the Potency read?
A: inactive

Q: `O=C(CCCN1CCC(n2c(=O)[nH]c3ccccc32)CC1)c1ccc(F)cc1` was tested. Which Potency did it give?
A: 3550 nM (active)

Q: `CCC1(CC)C(=O)NC(=O)NC1=O` was tested. Which Potency did it give?
A: inactive

Q: With `COc1ccc(C(=O)N2CCCC2=O)cc1` as the compound, how does the Potency read?
A: inactive

Q: Which Potency does the source give for `CCCCCCCCC(=O)NCc1ccc(O)c(OC)c1` here?
A: inactive

Q: Which Potency does the source give for `O=c1n(Cl)c(=O)n(Cl)c(=O)n1Cl` here?
A: inactive

Q: How did the Potency turn out when `CC(C)[N+](C)(CCC(C(N)=O)(c1ccccc1)c1ccccc1)C(C)C` was run?
A: inactive

These compounds were tested on N140 in the same assay as above. Conditions: P. falciparum in erythrocytes, SYBR Green DNA, 72 h; series mostly up to 28.7 µM.
Method in brief: as §1

Q: For `CCN(CC)C(C)C(=O)c1ccccc1` (stereo not drawn), which Potency is on record?
A: inactive

Q: `NCc1cccnc1` was tested. Which Potency did it give?
A: inactive

Q: Which Potency does the source give for `NC(=O)CN1CCCC1=O` here?
A: inactive

Q: For `CCN(Cc1ccc(Cl)nc1)/C(=C/[N+](=O)[O-])NC`, which Potency is on record?
A: inactive

Q: For `CNC(=O)NC(O)C(Cl)(Cl)Cl` (stereo not drawn), which Potency is on record?
A: inactive

Q: With `NC(=O)OCCCc1ccccc1` as the compound, how does the Potency read?
A: inactive

Q: Which Potency does the source give for `C[C@H]1C(=O)O[C@@H]2CCN3CC=C(COC(=O)[C@](C)(O)[C@]1(C)O)[C@H]23` here?
A: inactive

Q: `O=C(CCCN1CCC(n2c(=O)[nH]c3ccccc32)CC1)c1ccc(F)cc1` was tested. Which Potency did it give?
A: 891 nM (active)

Q: Which Potency does the source give for `CCC1(CC)C(=O)NC(=O)NC1=O` here?
A: inactive

Q: Which Potency does the source give for `COc1ccc(C(=O)N2CCCC2=O)cc1` here?
A: inactive

Q: For `CCCCCCCCC(=O)NCc1ccc(O)c(OC)c1`, which Potency is on record?
A: inactive

Q: Which Potency does the source give for `O=c1n(Cl)c(=O)n(Cl)c(=O)n1Cl` here?
A: inactive

Q: `CC(C)[N+](C)(CCC(C(N)=O)(c1ccccc1)c1ccccc1)C(C)C` was tested. Which Potency did it give?
A: inactive

The compounds below were run on P93_24 in the same assay as above. Conditions: P. falciparum in erythrocytes, SYBR Green DNA, 72 h; series mostly up to 28.7 µM.
Method in brief: as §1

Q: Which Potency does the source give for `CCN(CC)C(C)C(=O)c1ccccc1` (stereo not drawn) here?
A: inactive

Q: `NCc1cccnc1` was tested. Which Potency did it give?
A: inactive

Q: For `NC(=O)CN1CCCC1=O`, which Potency is on record?
A: inactive

Q: Which Potency does the source give for `CCN(Cc1ccc(Cl)nc1)/C(=C/[N+](=O)[O-])NC` here?
A: inactive

Q: With `CNC(=O)NC(O)C(Cl)(Cl)Cl` (stereo not drawn) as the compound, how does the Potency read?
A: inactive

Q: How did the Potency turn out when `NC(=O)OCCCc1ccccc1` was run?
A: inactive

Q: `C[C@H]1C(=O)O[C@@H]2CCN3CC=C(COC(=O)[C@](C)(O)[C@]1(C)O)[C@H]23` was tested. Which Potency did it give?
A: inactive

Q: Which Potency does the source give for `O=C(CCCN1CCC(n2c(=O)[nH]c3ccccc32)CC1)c1ccc(F)cc1` here?
A: 891 nM (active)

Q: With `CCC1(CC)C(=O)NC(=O)NC1=O` as the compound, how does the Potency read?
A: inactive

Q: Which Potency does the source give for `COc1ccc(C(=O)N2CCCC2=O)cc1` here?
A: inactive

Q: Which Potency does the source give for `CCCCCCCCC(=O)NCc1ccc(O)c(OC)c1` here?
A: inactive

Q: For `O=c1n(Cl)c(=O)n(Cl)c(=O)n1Cl`, which Potency is on record?
A: inactive

Q: For `CC(C)[N+](C)(CCC(C(N)=O)(c1ccccc1)c1ccccc1)C(C)C`, which Potency is on record?
A: inactive

These compounds were tested on P94_40 in the same assay as above. Conditions: P. falciparum in erythrocytes, SYBR Green DNA, 72 h; series mostly up to 28.7 µM.
Method in brief: as §1

Q: With `CCN(CC)C(C)C(=O)c1ccccc1` (stereo not drawn) as the compound, how does the Potency read?
A: inactive

Q: With `NCc1cccnc1` as the compound, how does the Potency read?
A: inactive

Q: With `NC(=O)CN1CCCC1=O` as the compound, how does the Potency read?
A: inactive

Q: For `CCN(Cc1ccc(Cl)nc1)/C(=C/[N+](=O)[O-])NC`, which Potency is on record?
A: inactive

Q: For `CNC(=O)NC(O)C(Cl)(Cl)Cl` (stereo not drawn), which Potency is on record?
A: inactive

Q: How did the Potency turn out when `NC(=O)OCCCc1ccccc1` was run?
A: inactive

Q: How did the Potency turn out when `C[C@H]1C(=O)O[C@@H]2CCN3CC=C(COC(=O)[C@](C)(O)[C@]1(C)O)[C@H]23` was run?
A: inactive

Q: Which Potency does the source give for `O=C(CCCN1CCC(n2c(=O)[nH]c3ccccc32)CC1)c1ccc(F)cc1` here?
A: 891 nM (active)

Q: With `CCC1(CC)C(=O)NC(=O)NC1=O` as the compound, how does the Potency read?
A: inactive

Q: With `COc1ccc(C(=O)N2CCCC2=O)cc1` as the compound, how does the Potency read?
A: inactive

Q: Which Potency does the source give for `CCCCCCCCC(=O)NCc1ccc(O)c(OC)c1` here?
A: inactive

Q: Which Potency does the source give for `O=c1n(Cl)c(=O)n(Cl)c(=O)n1Cl` here?
A: inactive

Q: With `CC(C)[N+](C)(CCC(C(N)=O)(c1ccccc1)c1ccccc1)C(C)C` as the compound, how does the Potency read?
A: inactive

What follows are compounds tested on PAD in the same assay as above. Conditions: P. falciparum in erythrocytes, SYBR Green DNA, 72 h; series mostly up to 28.7 µM.
Method in brief: as §1

Q: With `CCN(CC)C(C)C(=O)c1ccccc1` (stereo not drawn) as the compound, how does the Potency read?
A: inactive

Q: Which Potency does the source give for `NCc1cccnc1` here?
A: inactive

Q: With `NC(=O)CN1CCCC1=O` as the compound, how does the Potency read?
A: inactive

Q: With `CCN(Cc1ccc(Cl)nc1)/C(=C/[N+](=O)[O-])NC` as the compound, how does the Potency read?
A: inactive

Q: How did the Potency turn out when `CNC(=O)NC(O)C(Cl)(Cl)Cl` (stereo not drawn) was run?
A: inactive

Q: How did the Potency turn out when `NC(=O)OCCCc1ccccc1` was run?
A: inactive

Q: How did the Potency turn out when `C[C@H]1C(=O)O[C@@H]2CCN3CC=C(COC(=O)[C@](C)(O)[C@]1(C)O)[C@H]23` was run?
A: inactive

Q: How did the Potency turn out when `O=C(CCCN1CCC(n2c(=O)[nH]c3ccccc32)CC1)c1ccc(F)cc1` was run?
A: 1120 nM (active)

Q: With `CCC1(CC)C(=O)NC(=O)NC1=O` as the compound, how does the Potency read?
A: inactive

Q: For `COc1ccc(C(=O)N2CCCC2=O)cc1`, which Potency is on record?
A: inactive

Q: For `CCCCCCCCC(=O)NCc1ccc(O)c(OC)c1`, which Potency is on record?
A: inactive

Q: Which Potency does the source give for `O=c1n(Cl)c(=O)n(Cl)c(=O)n1Cl` here?
A: inactive

Q: How did the Potency turn out when `CC(C)[N+](C)(CCC(C(N)=O)(c1ccccc1)c1ccccc1)C(C)C` was run?
A: inactive
